Experimental data as given in PubChem BioAssay.
Active and inactive are the calls of the source.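 Rule for the calls: active = primary screen hit whose calcium fluorescence ratio, in both repeats, exceeds the weak agonist control mean by 3 SD; inactive = the rest.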

Tested on: TRPC4 beta (transient receptor potential cation channel C4), mouse
Experiment: potentiation of DAMGO EC20 TRPC4 response – cell-based, Fluo-4, HEK293 TRPC4beta/mu-opioid, confirmation (AID 2555)
Conditions: DAMGO EC20, Fluo-4 calcium flux, at 10 µM

outcome, inactive:
Fc1ccc(-c2nnc(CN3CCN(c4ncc(C(F)(F)F)cc4Cl)CC3)o2)cc1
CCN1CCN(c2ccc(S(=O)(=O)N3CCCCC3)cc2NC(=O)COc2ccccc2)CC1
CC1CC(C)CN(CCCNC(=O)c2nn(C)c3c2CS(=O)(=O)c2ccccc2-3)C1 (centres undefined)
Cc1ccc(/C=N\NC(=O)C2COc3cc4ccccc4cc3O2)o1 (centres undefined)
Cc1cccc(C)c1OCC(O)CN (centres undefined)
CCn1cc(CN2CCCC(C(=O)Nc3ccc(-c4nc5ccccc5[nH]4)cc3)C2)c(C)n1 (centres undefined)
CC(C)(C)c1cc(Cl)ccc1OCCn1ccnc1
CC(C)c1ccc(NC(=S)N(C)CCc2ccccn2)cc1
CCCC(=O)NC(C)C(c1cccs1)N1CCN(c2ccccc2)CC1 (centres undefined)
Cc1ccc2oc(=O)c3cnn(CC(=O)NC4CCN(Cc5ccccc5)CC4)c3c2c1
O=C(CCc1ccccc1)NNC(=S)NC(=O)c1ccc(Cl)cc1
C=CCn1c(CCNC(=O)c2ccco2)nc2ccccc21
Cc1sc2nc(CSc3ccccc3)nc(NCCN(C)C)c2c1C
O=C(CNS(=O)(=O)c1ccc2ccccc2c1)NCCc1ccccn1
COc1ccc(-c2cc(C#N)nc(N3CCNCC3)n2)cc1
Cc1ccc(C)c(OCCCCn2ccnc2)c1
CCCN(CCC)CCNC(=S)Nc1ccc2nc3n(c(=O)c2c1)CCCCC3
Cc1cccc(NC(=S)NCC(c2cccnc2)N(C)C)c1 (centres undefined)
COc1ccc(/C=C/CN2CCCC(C(=O)c3ccc(OC)c(F)c3)C2)cc1 (centres undefined)
